Activity calls are given as the source filed them. How the source made its calls: active means hit-call score of the fitted dose curve at least 0.9, where 1 is the maximum; inactive means score below 0.9.
Legend:
[1] = APR_HepG2_P-H2AX_72hr: Apredica 72-hour HepG2 Assay for H2AX Phosphorylation (AID 2282916); settings: imaging, actives raise or lower the signal;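 further: phospho-histone H2A.x immunostain intensity per cell marking DNA damage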
Outline: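 Following 72 hr treatment with 0.39–200 uM compound, HepG2 cells were formaldehyde-fixed, permeabilized and stained for phospho-H2A.x; signal was measured by high-content imaging and fitted bidirectionally against DMSO controls.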

[2] = APR_HepG2_MitoMembPot_72hr: Apredica 72-hour HepG2 Assay for Mitochondrial Membrane Potential (AID 2282917); settings: imaging, actives raise or lower the signal
Outline: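 HepG2 cells exposed 72 h to compounds at 0.39–200 uM (0.5% v/v DMSO, duplicates); MitoTracker Red CMXRos 250 nM loaded 30 min before 3.7% formaldehyde fixation, imaged by HCS fluorescence. Bidirectional fit versus DMSO.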

[3] = APR_HepG2_MitoticArrest_72hr: Apredica 72-hour HepG2 Assay for Mitotic Arrest (AID 2282918); settings: high-content imaging, actives raise or lower the signal
Outline: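 HepG2 cells were exposed for 72 hr to compound at 0.39–200 uM (10 concentrations, duplicate) in 0.5% v/v DMSO, fixed in 3.7% formaldehyde, immunostained for phospho-histone H3 with Hoechst 33342 and imaged by high-content fluorescence; bidirectional fits versus DMSO.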

[4] = APR_HepG2_MicrotubuleCSK_72hr: Apredica 72-hour HepG2 Assay for Microtubule CSK Stabilty (AID 2282919); settings: HepG2 microtubule cytoskeleton, high-content imaging, actives raise or lower the signal
Outline: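 HepG2 human liver cells were dosed for 72 h at ten concentrations from 0.39 to 200 uM in duplicate (0.5% v/v DMSO final). Fixed, permeabilized cells were immunostained for alpha-tubulin (Cy5) with a Hoechst counterstain and imaged at 20x.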

[5] = APR_HepG2_StressKinase_72hr: Apredica 72-hour HepG2 Assay for Stress Kinase (AID 2282921); settings: HepG2 stress kinase (phospho-c-Jun) imaging, actives raise or lower the signal
Outline: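 Fluorescence intensity of Cy3-tagged anti-phospho-c-Jun antibody, quantified per cell from Hoechst-defined nuclei across six images per well, served as the read-out following 72 h exposure (0.39–200 uM, 0.5% v/v DMSO).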

[6] = APR_HepG2_StressKinase_24hr: Apredica 24-hour HepG2 Assay for Stress Kinase (AID 2282922); settings: HepG2 stress kinase (phospho-c-Jun) imaging, actives raise or lower the signal
Outline: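 HepG2 cells exposed 24 hr to compound at 0.39–200 uM (10 concentrations, duplicate), 0.5% v/v DMSO final. Fixed in 3.7% formaldehyde, permeabilized with Triton X-100, immunolabeled for phospho-c-Jun with Hoechst 33342; HCS fluorescence imaging, bidirectional fit versus DMSO.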

[7] = APR_HepG2_p53Act_72hr: Apredica 72-hour HepG2 Assay for p53 Activation (AID 2282923); settings: high-content imaging, actives raise or lower the signal;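 further: average cellular p53 protein immunofluorescence intensity in HepG2 cells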
Outline: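 HepG2 monolayers receive test compounds in duplicate at ten concentrations (0.39 through 200 uM) for 72 hr. They are then formaldehyde-fixed, antibody-labelled for p53, Hoechst-stained and imaged, with activity fitted bidirectionally versus DMSO.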

[8] = APR_HepG2_MitoMass_72hr: Apredica 72-hour HepG2 Assay for Mitochondrial Mass (AID 2282924); settings: high-content imaging, actives raise or lower the signal;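 further: MitoTracker Red CMXRos stain intensity per cell imaged as mitochondrial mass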
Outline: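 HepG2 cells were exposed for 72 hr to compounds at 0.39–200 uM (ten concentrations, duplicate, 0.5% v/v DMSO final). Live cells were stained with 250 nM MitoTracker Red CMXRos for 30 min, then fixed in 3.7% formaldehyde and imaged by HCS fluorescence.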

[9] = APR_HepG2_NuclearSize_72hr: Apredica 72-hour HepG2 Assay for Nuclear Size (AID 2282925); settings: high-content imaging, actives raise or lower the signal
Outline: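 HepG2 cells were exposed to compounds at ten concentrations from 0.39 to 200 uM (duplicate, 0.5% DMSO final) for 72 hr. After fixation in 3.7% formaldehyde, nuclei were stained with Hoechst 33342 (2 ug/mL) and imaged at 20x.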

[10] = APR_HepG2_P-H2AX_24hr: Apredica 24-hour HepG2 Assay for H2AX Phosphorylation (AID 2282920); settings: high-content imaging, actives raise or lower the signal
Outline: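 HepG2 human liver cells were exposed for 24 hr to compounds at 0.39–200 uM in duplicate, with 0.5% v/v DMSO final. Fixed cells were immunostained for phospho-histone H2A.x plus Hoechst 33342, imaged by HCS fluorescence, and fitted bidirectionally against DMSO.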

Measured: AC50

CC(=O)N1CCN(c2ccc(OC[C@H]3CO[C@](Cn4ccnc4)(c4ccc(Cl)cc4Cl)O3)cc2)CC1
active: [1] 32.3 µM | [3] 75.9 µM | [6] 74.9 µM | [7] 14.5 µM
not listed: [10]
inactive: all other assays above

Cc1ccc(C(C)C)cc1
not listed: [10]
inactive: all other assays above

CC/C(=C(/CC)c1ccc(O)cc1)c1ccc(O)cc1
inactive: [4] | [6] | [8] | [9]
active: [1] 68 µM | [2] 71.6 µM | [5] 28.7 µM | [7] 74.1 µM

O=C(Nc1ccc(Cl)cc1)Nc1ccc(Cl)c(Cl)c1
active: [1] 6.38 µM | [2] 56.3 µM | [4] 6.77 µM | [5] 7.87 µM | [7] 5.61 µM
inactive: [6] | [8] | [9]

CC(C)(C)c1cc(/C=C2\SC(N)=NC2=O)cc(C(C)(C)C)c1O
inactive: [2] | [9]
active: [1] 41.6 µM | [4] 27.4 µM | [10] 55.2 µM | [5] 60.5 µM | [6] 60 µM | [7] 35.2 µM | [8] 86.1 µM

C[C@]12CC[C@@H]3c4ccc(O)cc4CC[C@H]3[C@@H]1CCC2=O
not listed: [3] | [7]
inactive: all other assays above

CCO[Si](CCCNC(N)=O)(OCC)OCC
not listed: [3]
inactive: all other assays above

CCCCCCCCCCCC[N+](C)(C)C
active: [1] 75.4 µM | [5] 100 µM | [7] 20.5 µM
not listed: [3] | [10]
inactive: all other assays above

CCCCCCCCOc1ccc(C(=O)c2ccccc2)c(O)c1
not listed: [3]
inactive: all other assays above

Cc1oc2c(NC(=O)c3c(Cl)cccc3Cl)cccc2c1C(C)(C)O
not listed: [3]
inactive: all other assays above

CC(C)(C)c1csc(-c2cc3cc(OCc4ccccc4CC(=O)O)ccc3o2)n1
not listed: [3] | [10]
inactive: all other assays above

CCCCCc1ccc(N)cc1
not listed: [3] | [10]
inactive: all other assays above

c1ccc2ccccc2c1
active: [7] 0.0391 µM | [8] 0.0598 µM
not listed: [3] | [10]
inactive: all other assays above

CO[C@H]1/C=C/O[C@@]2(C)Oc3c(C)c(O)c4c(O)c(c(/C=N/N5CCN(C)CC5)c(O)c4c3C2=O)NC(=O)/C(C)=C\C=C\[C@H](C)[C@H](O)[C@@H](C)[C@@H](O)[C@@H](C)[C@H](OC(C)=O)[C@@H]1C
not listed: [3] | [10]
inactive: all other assays above

CC(O)CC(C)(C)O (stereo unspecified)
active: [2] 1.62 µM
not listed: [3]
inactive: all other assays above

O=C(O)c1ccccc1C(=O)OCc1ccccc1
not listed: [3]
inactive: all other assays above

c1ccc(C[n+]2cccc3ccccc32)cc1
active: [1] 20.6 µM | [4] 87 µM | [5] 25.6 µM | [9] 68.9 µM
inactive: [2] | [6] | [7] | [8]

CCCCCCCCCCCCO
active: [8] 119 µM
not listed: [3]
inactive: all other assays above

O=CCCCC=O
not listed: [3]
inactive: all other assays above

O=C(O)Cn1c(=O)n(Cc2ccc(Br)cc2F)c(=O)c2ccc(Cl)cc21
not listed: [3]
inactive: all other assays above
